# Laboratory results from PubChem BioAssay (NCI).
# Compounds without any hit were thinned out: in the full panel of roughly 83,000, 20% have a hit.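 Note: values are percent growth. 100 is the growth of untreated cells, values between 100 and 0 indicate rising inhibition; between -100 and 0 indicates cell death.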 A number with no mark means an inactive call. Calls of active or inactive are those of the source. How the source made its calls: active means growth percent below 10; inactive means the rest.
# Assays:
# Experiment in all cases: NCI-60 one-dose screen, 48 h (100 = growth as untreated, 0 = no growth, -100 = all killed)
# Settings in all cases: 10 µM unless noted
# RPMI-8226 leukemia = system: RPMI-8226 leukemia
# OVCAR-8 ovarian = system: OVCAR-8 ovarian
# OVCAR-5 ovarian = system: OVCAR-5 ovarian
# OVCAR-4 ovarian = system: OVCAR-4 ovarian
# SK-OV-3 ovarian = system: SK-OV-3 ovarian
# IGROV1 ovarian = system: IGROV1 ovarian
# OVCAR-3 ovarian = system: OVCAR-3 ovarian
# HS 578T breast = system: HS 578T breast
# NCI/ADR-RES ovarian = system: NCI/ADR-RES ovarian
# T-47D breast = system: T-47D breast
# BT-549 breast = system: BT-549 breast
# MDA-MB-435 melanoma = system: MDA-MB-435 melanoma
# SW-620 colon = system: SW-620 colon
# MCF7 breast = system: MCF7 breast
# HCT-116 colon = system: HCT-116 colon
# HCC-2998 colon = system: HCC-2998 colon
# KM12 colon = system: KM12 colon
Structure (SMILES),growth (RPMI-8226 leukemia),growth (OVCAR-8 ovarian),growth (OVCAR-5 ovarian) [%],growth (OVCAR-4 ovarian),growth (SK-OV-3 ovarian),growth (IGROV1 ovarian),growth (OVCAR-3 ovarian),growth (HS 578T breast),growth (NCI/ADR-RES ovarian),growth (T-47D breast),growth (BT-549 breast),growth (MDA-MB-435 melanoma),growth (SW-620 colon),growth (MCF7 breast),growth (HCT-116 colon),growth (HCC-2998 colon),growth (KM12 colon)
CCOC(=O)c1cn2c3c(cccc3c1=O)C(=O)/C(=C/c1cccc(Cl)c1Cl)C2,92.4%,95.7%,102,100%,86.1%,99.7%,113%,100%,101%,75.5%,91.6%,106%,102%,96.2%,105%,100%,108%
O=C(/C=C/c1c[nH]c2ccccc12)c1ccc(O)c(CN2CCN(c3ccc(F)cc3)CC2)c1,91%,95.1%,90.8,93.9%,101%,106%,103%,108%,103%,98%,99.2%,109%,104%,98.5%,98.3%,–,99.5%
Cc1ccc(S(=O)(=O)NCCNc2nccc(-c3c(-c4ccc(O)cc4)nc4sccn34)n2)cc1,85.9%,89.3%,135,102%,107%,97.1%,110%,106%,97.8%,85%,106%,86.4%,126%,93.7%,100%,–,100%
COc1ccc(OC)c(C2OC(c3ccc4ccccc4c3O)=NN2C(C)=O)c1 (stereo unspecified),66.6%,81%,102,75.5%,58%,75.8%,52.4%,71.7%,59.2%,63.7%,84.4%,8.75% (active),–,37.3%,55.5%,–,60.1%
Cc1ccc(S(=O)(=O)c2nc(-c3ccccc3)oc2S(C)(=O)=O)cc1,8.94% (active),54.7%,66,80.5%,76.6%,65.6%,-86.8% (active),91.2%,85.1%,-42.6% (active),53.4%,59.4%,-29.2% (active),3.86% (active),-61.8% (active),97.4%,76.4%
O=S(=O)(NCCNc1nccc(-c2c(-c3ccc(F)cc3)nc3sccn23)n1)c1ccc(F)cc1,74.7%,68.2%,102,81.4%,92.7%,61.8%,90.1%,93.8%,81.2%,60.1%,92.2%,55%,90.8%,30.9%,60.4%,–,76.5%
COc1cccc(-c2cc3c(O)cc(C#N)cc3[nH]2)c1,36.1%,106%,94.7,83.7%,108%,103%,114%,43.6%,89.2%,101%,81.7%,70.6%,88%,88.3%,89.9%,93.8%,78.1%
O=C1c2c(Cl)c(Cl)c(Cl)c(Cl)c2C(=O)C2(Cl)CC=CCC12Cl (stereo unspecified),-32.2% (active),-34.9% (active),95.7,-59.1% (active),105%,-58.7% (active),-93.5% (active),46.7%,32.7%,-38.3% (active),43.6%,21.5%,-68.7% (active),-57.5% (active),-90.2% (active),-43% (active),-6.67% (active)
COC(=O)c1nc(-c2ccccc2)oc1S(=O)(=O)N1CCN(c2cccc(Cl)c2)CC1,36.6%,76.3%,81.9,103%,92.9%,77.8%,69.2%,85.7%,89.2%,66.2%,71%,69.8%,61.7%,39.2%,54.8%,98.8%,95.1%
N/C(=N\S(=O)(=O)c1ccccc1)Nc1nc2ccccc2s1,88.6%,87.6%,96.9,100%,85.4%,90.8%,107%,98.2%,91.8%,75.9%,95.5%,101%,99.6%,90.6%,97.5%,107%,93%
O=C(c1c[nH]c(=O)c(-c2ccccc2)c1)c1ccccc1O,95.2%,85.6%,88.5,95.8%,83.6%,82.7%,98.4%,80%,82.4%,78.4%,93.2%,96.7%,92.6%,92.6%,90.5%,94.2%,89.6%
COc1ccc(-c2cnoc2-c2ccc(OC)cc2O)cc1,49.6%,51.4%,64.1,75.1%,30%,51.6%,-11.3% (active),-7.48% (active),-21% (active),40.3%,56.5%,-29.4% (active),11%,–,16.5%,32%,–
O=C(Nc1cccc(-n2cc(-c3ccncc3)c(-c3ccc(Cl)c(O)c3)n2)c1)c1ccc(N2CCOCC2)c(C(F)(F)F)c1,5.19% (active),37%,116,108%,74.2%,96.8%,56%,15.5%,43.9%,69.4%,63.6%,35.2%,6.29% (active),60.6%,29.7%,56.4%,30.6%
COc1ccc(/C=C2\CN(Cc3cn(CCNc4ccnc5cc(Cl)ccc45)nn3)C/C(=C\c3ccc(OC)c(OC)c3)C2=O)cc1OC,-1.73% (active),-3.77% (active),18.1,29.8%,4.28% (active),7.35% (active),-13.9% (active),23.4%,103%,32.9%,-31.6% (active),-5.87% (active),0.355% (active),28%,–,–,-35.7% (active)
COc1ccc(Nc2[nH]n3c(=O)cc(-c4ccccc4)nc3c2C(=O)Nc2ccc(C)cc2)c(OC)c1,108%,79.4%,92,89.6%,91.2%,102%,98.7%,78.1%,108%,83.8%,92.9%,96.8%,99.5%,99.6%,–,111%,106%
COc1ccc(C2C=C(c3ccc(OC)c(OC)c3)N=C3SC=C(C)N32)c(Br)c1 (stereo unspecified),102%,99.2%,92.8,99.6%,107%,105%,112%,116%,113%,98.3%,99%,110%,–,94.5%,105%,110%,107%
C=C1CCC[C@]2(C)CCC[C@H](C)[C@@H](OC(C)=O)[C@@H]3OC(=O)C(=C)[C@@H]3C[C@H]1O2,54.8%,61.5%,101,61.2%,85%,81.8%,47.9%,78%,73.6%,76.4%,48.1%,53.9%,80.8%,–,55.1%,–,79.4%
O=c1c2sc3ncccc3c2nnn1-c1ccccc1,99%,104%,101,103%,105%,106%,112%,108%,107%,85.4%,108%,101%,109%,90.6%,–,–,106%
